Experimental data taken from PubChem BioAssay AID1159580 (chemical genetic matrix, 2015).
Where “and” joins values, the source holds several entries; their conditions need not be identical. Equal entries are not always repeated. Out of some 5,500 compounds screened, about 2,000 (36%) were called active. Another 18% or so got no clear call; they are omitted. Rule as the data show it: active = normalized growth mostly below about 0.91 (no sharp cut-off); inconclusive = no clear call, values can overlap the other calls; inactive = mostly above about 0.92. The list shows a part of the results.

Assay: chemical genetic growth profiling, strain panel (AID 1159580);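 also: tested at 20 µM; growth read once vehicle control cultures reached saturation at 30 °C; 1 = growth at the plate median or of vehicle wells; lower values mean less growth of the strain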
Settings: S. cerevisiae deletion strains, growth OD

Measured: normalized growth

C=CC(C1=CC(=O)C(OC)=CC1=O)c1ccc(OC)cc1 (stereo unspecified)
active: locus YAL021C, strain ccr4, active compounds read low 0.873 | locus YAL026C, strain drs2, active compounds read low 0.765 | locus YAL030W, strain snc1, active compounds read low 0.893 | locus YBL061C, strain skt5, active compounds read low 0.872 | locus YBR009C, strain hhf1, active compounds read low 0.661 | locus YBR023C, strain chs3, active compounds read low 0.853 | locus YBR231C, strain swc5, active compounds read low 0.854 | locus YBR279W, strain paf1, active compounds read low 0.883 | locus YCL011C, strain gbp2, active compounds read low 0.857 | locus YCL016C, strain dcc1, active compounds read low 0.81 | locus YCL069W, strain vba3, active compounds read low 0.911 | locus YDL192W, strain arf1, active compounds read low 0.871 | locus YDR069C, strain doa4, active compounds read low 0.889 | locus YDR101C, strain arx1, active compounds read low 0.906 | locus YDR137W, strain rgp1, active compounds read low 0.596 | locus YDR159W, strain sac3, active compounds read low 0.813 | locus YDR162C, strain NBP2, active compounds read low 0.801 | locus YDR195W, strain ref2 1.16 [resistant] | locus YDR318W, strain mcm21, active compounds read low 0.843 | locus YDR388W, active compounds read low 0.601 | locus YDR392W, strain spt3, active compounds read low 0.23 | locus YDR502C, strain sam2, active compounds read low 0.893 | locus YEL003W, strain gim4, active compounds read low 0.803 | locus YEL061C, strain CIN8 (second series), active compounds read low 0.876 | locus YER015W, strain faa2, active compounds read low 0.906 | locus YER016W, strain bim1, active compounds read low 0.912 | locus YER155C, strain BEM2 (second series), active compounds read low 0.476 | locus YER167W, strain BCK2, active compounds read low 0.829 | locus YFR010W, strain ubp6, active compounds read low 0.887 | locus YGL086W, strain mad1, active compounds read low 0.87 | locus YGL173C, strain kem1, active compounds read low 0.853 | locus YGL240W, strain doc1, active compounds read low 0.743 | locus YGL253W, strain hxk2, active compounds read low 0.813 | locus YGR135W, strain pre9, active compounds read low 0.856 | locus YHR013C, strain ard1, active compounds read low 0.6 | locus YHR079C, strain IRE1 (second series), active compounds read low 0.893 | locus YHR142W, strain chs7, active compounds read low 0.637 | locus YHR200W, strain rpn10, active compounds read low 0.907 | locus YIR030C, strain dcg1, active compounds read low 0.882 | locus YJL095W, strain BCK1 (second series), active compounds read low 0.809 | locus YJL129C, strain trk1, active compounds read low 0.868 | locus YJL164C, strain tpk1, active compounds read low 0.759 | locus YJL166W, strain qcr8, active compounds read low 0.588 | locus YJL187C, strain SWE1, active compounds read low 0.841 | locus YJR043C, strain POL32, active compounds read low 0.832
inactive: locus YAL013W, strain DEP1, active compounds read low 0.956 | locus YBR021W, strain FUR4, active compounds read low 0.957 | locus YBR171W, strain sec66, active compounds read low 0.983 | locus YBR229C, strain ROT2, active compounds read low 0.968 | locus YCL029C, strain bik1, active compounds read low 0.917 | locus YCL061C, strain MRC1, active compounds read low 0.981 | locus YCR088W, strain abp1, active compounds read low 0.983 | locus YDL005C, strain med2, active compounds read low 1.01 | locus YDL035C, strain GPR1, active compounds read low 0.896 | locus YDL040C, strain nat1, active compounds read low 0.975 | locus YDL074C, strain BRE1, active compounds read low 0.827 | locus YDL101C, strain DUN1, active compounds read low 0.939 | locus YDL134C, strain PPH21, active compounds read low 0.961 | locus YDL185W, strain tfp1, active compounds read low 0.976 | locus YDR001C, strain nth1, active compounds read low 0.982 | locus YDR150W, strain NUM1, active compounds read low 0.985 | locus YDR297W, strain sur2, active compounds read low 0.934 | locus YDR334W, strain swr1, active compounds read low 0.918 | locus YDR335W, strain msn5, active compounds read low 0.94 | locus YEL037C, strain rad23, active compounds read low 0.946 | locus YEL061C, strain CIN8, active compounds read low 0.982 | locus YER110C, active compounds read low 0.905 | locus YER111C, strain swi4, active compounds read low 0.984 | locus YER155C, strain BEM2, active compounds read low 0.973 | locus YGL078C, strain dbp3, active compounds read low 0.978 | locus YGL167C, strain pmr1, active compounds read low 0.978 | locus YGL227W, strain vid30, active compounds read low 0.993 | locus YGL248W, strain PDE1, active compounds read low 0.948 | locus YGR078C, strain PAC10, active compounds read low 0.875 | locus YGR229C, strain SMI1, active compounds read low 0.812 | locus YGR252W, strain gcn5, active compounds read low 0.77 | locus YHR027C, strain rpn1, active compounds read low 0.948 | locus YHR030C, strain SLT2, active compounds read low 0.957 and 1 | locus YHR079C, strain IRE1, active compounds read low 1.03 | locus YHR094C, strain hxt1, active compounds read low 0.947 | locus YHR129C, strain ARP1, active compounds read low 0.939 | locus YIL066C, strain RNR3, active compounds read low 0.879 | locus YIL073C, strain SPO22, active compounds read low 0.929 | locus YIL125W, strain kgd1, active compounds read low 0.952 | locus YJL092W, strain hpr5, active compounds read low 0.948 | locus YJL095W, strain BCK1, active compounds read low 0.894 and 1.04 | locus YJL115W, strain asf1, active compounds read low 0.973 | locus YJL134W, strain LCB3, active compounds read low 0.967 | locus YJL154C, strain vps35, active compounds read low 0.96 | locus YJL168C, strain set2, active compounds read low 0.947 | locus YJL187C, strain SWE1 (second series), active compounds read low 0.933
